Key:
Conditions in all cases: concentration: 1 μM, replicates: in singlicate; n = 1
[1] = system: ADCK4
[2] = system: AKT1
[3] = system: AKT2
[4] = system: AKT3
[5] = system: ALK
[6] = system: T1, AMPK-alpha1
T1 construct: gene PRKAA1

[7] = system: T2, AMPK-alpha2
T2 construct: gene PRKAA2

[8] = system: ANKK1
[9] = system: T3, ARK5
T3 construct: gene NUAK1

[10] = system: T4, ASK1
T4 construct: gene MAP3K5

[11] = system: T5, ASK2
T5 construct: gene MAP3K6

[12] = system: AURKA
[13] = system: AURKB
[14] = system: AURKC
[15] = system: AXL
[16] = system: T6, BIKE
T6 construct: gene BMP2K

[17] = system: BLK
[18] = system: BMPR1A
[19] = system: BMPR1B
[20] = system: BMPR2
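Further: KINOMEscan kinase panel screen.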

Row | SMILES | %Inh [1] [%] | %Inh [2] [%] | %Inh [3] [%] | %Inh [4] [%] | %Inh [5] [%] | %Inh [6] [%] | %Inh [7] [%] | %Inh [8] [%] | %Inh [9] [%] | %Inh [10] [%] | %Inh [11] [%] | %Inh [12] [%] | %Inh [13] [%] | %Inh [14] [%] | %Inh [15] [%] | %Inh [16] [%] | %Inh [17] [%] | %Inh [18] [%] | %Inh [19] [%] | %Inh [20] [%]
1 | COc1cc2c(cc1OCCN1CCNCC1)ncc1c3ccc(C#N)cc3[nH]c21 | 5 | 0 | 0 | 0 | 26 | 15 | 4 | 37 | 22 | 0 | 16 | 21 | 65 | 9 | 32 | 97.8 | 0 | 12 | 22 | 19
2 | COc1ccc(Nc2nccc(N3CCC(NC(=O)Nc4cccc(OC)c4)C3)n2)cc1 (stereo not drawn) [GSK1379742] | 14 | 0 | 0 | 0 | 25 | 1 | 0 | 0 | 25 | 5 | 13 | 0 | 53 | 10 | 0 | 13 | 37 | 0 | 0 | 12
3 | Cc1ccc(F)c(C(=O)Nc2cccc(-c3nn4ccccc4c3-c3ccnc(Nc4cccc(F)c4)n3)c2)c1F [GSK361061] | 37 | 0 | 7 | 0 | 7 | 8 | 17 | 33 | 20 | 2 | 27 | 29 | 4 | 59 | 56 | 35 | 91.3 | 10 | 0 | 8
4 | O=C(Nc1cccc(-c2nn3ccccc3c2-c2ccnc(Nc3cccc(F)c3)n2)c1)c1c(F)ccc(F)c1Cl [GSK357952] | 0 | 0 | 9 | 0 | 0 | 20 | 21 | 2 | 0 | 1 | 6 | 0 | 7 | 66 | 19 | 25 | 97.2 | 0 | 0 | 0
5 | Nc1ncc(-c2ccc3nccc(-c4ccncc4)c3c2)cc1S(=O)(=O)N1CCOCC1 [GSK1627798] | 24 | 0 | 12 | 0 | 30 | 0 | 0 | 5 | 0 | 0 | 0 | 0 | 0 | 6 | 36 | 24 | 100 | 0 | 0 | 0
6 | CCn1c(-c2nonc2N)nc2c(C#CC(C)(C)O)nc(OC[C@H](N)c3ccccc3)cc21 [GSK943949] | 0 | 95.8 | 98.8 | 95.8 | 19 | 0 | 3 | 0 | 18 | 0 | 0 | 37 | 0 | 4 | 13 | 19 | 0 | 0 | 9 | 1
7 | CCS(=O)(=O)c1ccc(OC)c(Nc2nccc(-c3c(-c4cccc(NC(=O)c5c(F)cccc5F)c4)nn4ncccc34)n2)c1 [GSK326180] | 18 | 0 | 15 | 0 | 25 | 2 | 27 | 0 | 18 | 20 | 9 | 15 | 25 | 60 | 9 | 40 | 36 | 0 | 0 | 4
8 | CN(C)S(=O)(=O)c1cc(-c2ccc3nccc(-c4cccc(S(N)(=O)=O)c4)c3c2)cnc1N [GSK1669921] | 0 | 0 | 5 | 0 | 30 | 3 | 0 | 5 | 11 | 0 | 5 | 8 | 0 | 17 | 10 | 22 | 18 | 0 | 0 | 3
9 | COc1cc(Nc2nccc(N3CCC(NC(=O)c4cc5ccccc5s4)C3)n2)cc(OC)c1OC (stereo not drawn) [GSK1379760] | 26 | 1 | 8 | 0 | 19 | 45 | 30 | 12 | 17 | 20 | 100 | 59 | 68 | 86 | 14 | 70 | 100 | 0 | 0 | 13
10 | CC(=O)N1CCN(c2ccc(Nc3nccc(-c4sc(C(C)C)nc4-c4cccc(NS(=O)(=O)c5cccc(Cl)c5)c4)n3)cn2)CC1 [GSK1660437] | 72 | 0 | 5 | 0 | 7 | 48 | 75 | 7 | 0 | 0 | 2 | 0 | 0 | 10 | 68 | 24 | 91.4 | 0 | 97.1 | 0
11 | C[C@@H](Oc1cc(-n2cnc3cc(-c4ccnc(NCCS(C)(=O)=O)c4)ccc32)sc1C(N)=O)c1ccccc1Cl [GSK907232] | 10 | 0 | 16 | 0 | 18 | 0 | 0 | 0 | 84 | 0 | 7 | 0 | 27 | 65 | 91 | 97.7 | 30 | 21 | 0 | 0
12 | Cn1cc(-c2ccc3c(c2)CCN3C(=O)Cc2cccc(Cl)c2)c2c(N)ncnc21 [GSK2606590] | 1 | 0 | 10 | 0 | 30 | 4 | 20 | 0 | 13 | 9 | 19 | 23 | 89 | 65 | 96.3 | 18 | 69 | 0 | 0 | 4
13 | c1ccc(Oc2ccc(Nc3ccnc4cc(-c5ccc(CNCCN6CCOCC6)o5)ccc34)cc2)nc1 [GW567145] | 31 | 0 | 10 | 0 | 0 | 0 | 0 | 34 | 44 | 0 | 0 | 22 | 71 | 9 | 0 | 0 | 86 | 0 | 0 | 14
14 | O=c1[nH]cc(-c2ccc(N3CCOCC3)cc2)c2sc(-c3cn[nH]c3)cc12 [GSK2276055] | 0 | 0 | 16 | 0 | 4 | 0 | 0 | 21 | 18 | 0 | 13 | 28 | 21 | 21 | 0 | 28 | 0 | 1 | 0 | 24
15 | CSc1cccc2c(-c3ccncn3)c(-c3ccc(F)cc3)nn12 [GW514786] | 35 | 0 | 0 | 4 | 29 | 32 | 0 | 0 | 12 | 0 | 29 | 8 | 15 | 7 | 11 | 8 | 19 | 10 | 0 | 11
16 | CC(C)(C)c1ccc2nccc(Nc3cccc(O)c3)c2c1 [GW856795] | 41 | 0 | 0 | 0 | 39 | 0 | 0 | 0 | 0 | 0 | 0 | 0 | 33 | 0 | 70 | 0 | 59 | 0 | 44 | 38
17 | COC(=O)Nc1nc2cc(Oc3ccc(NC(=O)Nc4cc(C(F)(F)F)ccc4F)cn3)ccc2[nH]1.Cl.Cl [GW681170] | 19 | 0 | 0 | 0 | 6 | 19 | 23 | 8 | 0 | 10 | 0 | 78 | 40 | 52 | 98.3 | 1 | 31 | 0 | 0 | 10
18 | COc1ccc(CNC(=O)NC2CCN(c3ccnc(Nc4ccc(F)cc4)n3)CC2)cc1 [GSK1379788] | 49 | 0 | 0 | 0 | 20 | 0 | 0 | 0 | 5 | 0 | 0 | 34 | 26 | 5 | 0 | 0 | 3 | 0 | 0 | 5
